From PubChem BioAssay
Unmarked numbers belong to inactive results. For some of these results: Results with a measured potency or affinity are listed apart. Active and inactive are the calls of the source. Unless noted, how the calls were made is not given here.

Experiments:
[1] = antimalarial activity against Dd2 strain (AID 2302;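 active means growth inhibition above 50% at the single 2 µM test dose, taken to imply half-maximal potency below 2 µM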;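 further: 0% = DMSO untreated growth and 100% = chloroquine plus artemisinin killed control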); details: P. falciparum Dd2 in RBCs, LDH growth readout, 72 h; at 2 µM; stronger effect = higher value
[2] = human hepatoma cell viability loss – ATP luminescence, cytotoxicity control for P. falciparum antimalarial project, primary screen (AID 2303;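 active means inhibition above 50%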;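 further: 0% = DMSO wells and 100% = digitonin-killed cells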); details: HepG2 viability, 24-48 h, at 10 µM, stronger effect = higher value
[3] = biological target: L-lactate dehydrogenase (Plasmodium falciparum (isolate CDC / Honduras)) (UniProt Q27743); test: PfLDH activity inhibition – cell lysate, 3D7 strain, counter-screen for P. falciparum growth inhibition project (AID 2304);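 further: 0% = vehicle and 100% = reference inhibitor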; details: P. falciparum 3D7 crude extract, LDH APAD/NBT absorbance; at 2 µM; stronger effect = higher value
[4] = inhibition of 3D7 malaria parasite growth – strain 3D7 (AID 2306);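 further: 0% = DMSO wells and 100% = chloroquine plus artemisinin control wells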; details: P. falciparum 3D7 erythrocytic growth, LDH absorbance, 72 h; at 2 µM; stronger effect = higher value
[5] = biological target: Calcium-dependent protein kinase 1 (Plasmodium falciparum (isolate 3D7)) (UniProt P62344); test: PfCDPK1 kinase inhibitors, biochemical, TCAMS library (AID 1159585; cut-off not given, nearly all actives have IC50 up to about 0.98 µM;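 further: inhibitors leave more ATP so luminescence rises with inhibition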); details: recombinant PfCDPK1, Kinase-Glo ATP depletion luminescence
[6] = biological target: Plasmodium falciparum protein kinase 6 (PK6, PF3D7_1337100) (UniProt Q8IDW1); test: PfPK6 kinase inhibitors, biochemical, TCAMS library (AID 1159586); details: recombinant PfPK6, Kinase-Glo ATP depletion luminescence
[7] = biological target: Protein kinase 7 (PK7), Plasmodium falciparum 3D7 (PF3D7_0213400) (UniProt Q7YTF7); test: inhibition of Plasmodium PK7 catalytic activity – biochemical, TCAMS antimalarial set, Kinase-Glo luminescence (AID 1159587); details: recombinant PfPK7, Kinase-Glo ATP depletion luminescence
[8] = biological target: Calcium-dependent protein kinase 4 (Plasmodium falciparum (isolate 3D7)) (UniProt Q8IBS5); test: PfCDPK4 kinase inhibitors, biochemical, TCAMS library (AID 1159588; cut-off not given, nearly all actives have IC50 up to about 0.91 µM); details: recombinant PfCDPK4, Kinase-Glo ATP depletion luminescence
Sequence of Calcium-dependent protein kinase 4 (Plasmodium falciparum (isolate 3D7)) (Q8IBS5 whole entry, looked up): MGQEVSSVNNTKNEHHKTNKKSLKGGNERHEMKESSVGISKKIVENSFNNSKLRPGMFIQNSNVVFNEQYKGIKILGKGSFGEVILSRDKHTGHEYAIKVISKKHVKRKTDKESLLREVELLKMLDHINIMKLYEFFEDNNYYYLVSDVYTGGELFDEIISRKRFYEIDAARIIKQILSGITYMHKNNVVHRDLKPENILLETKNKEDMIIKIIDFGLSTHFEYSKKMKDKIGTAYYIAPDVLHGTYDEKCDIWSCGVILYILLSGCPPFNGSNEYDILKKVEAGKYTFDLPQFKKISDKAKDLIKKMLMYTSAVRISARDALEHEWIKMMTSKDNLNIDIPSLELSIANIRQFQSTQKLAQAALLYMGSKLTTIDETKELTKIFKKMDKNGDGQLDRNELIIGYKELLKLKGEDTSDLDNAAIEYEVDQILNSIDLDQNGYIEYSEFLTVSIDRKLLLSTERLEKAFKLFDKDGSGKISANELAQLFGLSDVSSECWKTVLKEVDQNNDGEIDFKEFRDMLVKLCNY

Sequence of Calcium-dependent protein kinase 1 (Plasmodium falciparum (isolate 3D7)) (P62344 whole entry, looked up): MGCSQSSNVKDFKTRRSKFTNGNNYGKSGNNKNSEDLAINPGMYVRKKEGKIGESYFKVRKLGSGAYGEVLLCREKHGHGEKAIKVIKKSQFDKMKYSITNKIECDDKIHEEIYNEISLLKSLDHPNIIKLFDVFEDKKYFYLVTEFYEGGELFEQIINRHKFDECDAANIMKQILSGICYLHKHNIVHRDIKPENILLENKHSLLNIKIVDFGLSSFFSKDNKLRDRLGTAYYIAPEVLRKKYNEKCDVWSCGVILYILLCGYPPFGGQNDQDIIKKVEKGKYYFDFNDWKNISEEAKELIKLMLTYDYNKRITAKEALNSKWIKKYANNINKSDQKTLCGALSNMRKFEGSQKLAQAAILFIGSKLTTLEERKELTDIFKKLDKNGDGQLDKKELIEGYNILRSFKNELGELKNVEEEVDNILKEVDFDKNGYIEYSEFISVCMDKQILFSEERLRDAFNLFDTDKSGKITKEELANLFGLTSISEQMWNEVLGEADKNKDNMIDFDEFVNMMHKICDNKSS
Sequence of Plasmodium falciparum protein kinase 6 (PK6, PF3D7_1337100) (Q8IDW1 1-305): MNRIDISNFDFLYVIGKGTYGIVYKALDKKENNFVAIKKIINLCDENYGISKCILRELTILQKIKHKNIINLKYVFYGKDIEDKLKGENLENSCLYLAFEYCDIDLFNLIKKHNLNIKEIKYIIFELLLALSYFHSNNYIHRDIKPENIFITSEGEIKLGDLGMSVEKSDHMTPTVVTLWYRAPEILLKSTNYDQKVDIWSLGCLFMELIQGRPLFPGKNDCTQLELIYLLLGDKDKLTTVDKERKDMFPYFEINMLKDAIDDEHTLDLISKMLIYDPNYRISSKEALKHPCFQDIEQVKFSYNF
Sequence of Protein kinase 7 (PK7), Plasmodium falciparum 3D7 (PF3D7_0213400) (Q7YTF7 1-343): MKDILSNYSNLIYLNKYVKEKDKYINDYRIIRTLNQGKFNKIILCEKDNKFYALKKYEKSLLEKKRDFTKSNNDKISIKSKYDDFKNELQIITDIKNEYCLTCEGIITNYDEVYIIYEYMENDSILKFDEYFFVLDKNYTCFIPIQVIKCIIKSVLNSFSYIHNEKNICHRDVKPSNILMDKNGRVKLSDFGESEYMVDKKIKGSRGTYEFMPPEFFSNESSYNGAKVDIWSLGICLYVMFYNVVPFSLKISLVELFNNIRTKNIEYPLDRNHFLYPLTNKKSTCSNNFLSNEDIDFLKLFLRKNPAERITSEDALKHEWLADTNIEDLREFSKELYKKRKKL
Sequence of L-lactate dehydrogenase (Plasmodium falciparum (isolate CDC / Honduras)) (Q27743 whole entry, looked up): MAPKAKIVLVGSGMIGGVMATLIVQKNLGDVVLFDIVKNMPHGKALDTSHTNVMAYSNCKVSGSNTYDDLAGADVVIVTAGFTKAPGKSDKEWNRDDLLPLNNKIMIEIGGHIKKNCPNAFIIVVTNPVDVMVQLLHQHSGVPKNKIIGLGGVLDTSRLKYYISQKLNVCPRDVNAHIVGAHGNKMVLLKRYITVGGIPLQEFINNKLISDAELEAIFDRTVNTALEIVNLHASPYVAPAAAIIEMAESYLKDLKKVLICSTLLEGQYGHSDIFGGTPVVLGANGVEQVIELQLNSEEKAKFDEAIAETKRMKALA

Compound | growth inhibition [1] | inhibition [2] | inhibition [3] [%] | growth inhibition [4] | outcome [5] | outcome [6] | outcome [7] | outcome [8]
O=c1cc(NCCCNCc2cc(Cl)c(Cl)cc2Cl)[nH]c2ccccc12 | 20% | 7% | -1 | 93% (active) | inactive | inactive | inactive | inactive
O=C(NC1CCC(N2CCC(Cc3ccc(F)cc3)CC2)CC1)c1cc2ccccc2[nH]1 (stereo not drawn) | 39% | 60% (active) | -2 | 98% (active) | inactive | inactive | inactive | inactive
COc1cc(OC)c(NC(=O)C2c3ccccc3C(=O)N(CC(C)C)C2c2cccs2)cc1Cl (stereo not drawn) | 100% (active) | 9% | -1 | 100% (active) | inactive | inactive | inactive | inactive
O=C(C=Cc1ccc(Cl)c(Cl)c1)NCCCCCN1CCC(CCCNC(=O)/C=C/c2ccccc2)CC1 | 33% | 50% (active) | -9 | 96% (active) | inactive | inactive | inactive | inactive
COC(=O)Nc1cc(C(F)(F)F)ccc1N1CCC(CNS(=O)(=O)c2ccc(OC)cc2)CC1 | 95% (active) | 13% | 0 | 99% (active) | inactive | inactive | inactive | inactive
COc1ccc(NC(=O)Nc2ccc(Nc3nc(C)cc(N4CCCC4)n3)cc2)cc1 | 100% (active) | 14% | -2 | 101% (active) | inactive | inactive | inactive | inactive
CN=C(NO)NCCN(C)C | -5% | -1% | -2 | 88% (active) | inactive | inactive | inactive | inactive
CCc1c(CCNCCCCCCNCCc2ccc(Br)cc2)ccc(O)c1O | 1% | 11% | -1 | 95% (active) | inactive | inactive | inactive | inactive
O=C(Cc1ccc(NC(=O)c2ccc(O)c(-c3ccc(Cl)c(Cl)c3)c2)cc1)NCCN1CCOCC1 | 24% | 10% | 4 | 94% (active) | inactive | inactive | inactive | inactive
Cc1cc(N(C)C)nc(Nc2ccc(NC(=O)c3ccc(Br)o3)cc2)n1 | 57% (active) | 1% | -2 | 101% (active) | inactive | inactive | inactive | inactive
CC(C)(C)c1ccc(CN2CCC(CNC(=O)c3cc(-c4cccc(Cl)c4)cs3)C2)cc1 (stereo not drawn) | 83% (active) | 44% | 1 | 101% (active) | inactive | inactive | inactive | inactive
O=C(Nc1ccc(OC2CCN(Cc3ccco3)CC2)c(Cl)c1)c1ccc2ncccc2c1 | 40% | -5% | -4 | 97% (active) | inactive | inactive | inactive | inactive
COC(=O)c1ccc2c(-c3nc4ccc(OC)cc4[nH]3)c[nH]c2c1 | 31% | 0% | 5 | 95% (active) | inactive | inactive | inactive | inactive
Cc1ccc(-n2nc3ccc(NC(=O)c4ccc([N+](=O)[O-])o4)cc3n2)cc1C | 95% (active) | 20% | -3 | 94% (active) | inactive | inactive | inactive | inactive
Cc1cccc2[nH]c(-c3ccc(-c4ccc(CNCc5ccccc5)cc4)cc3)nc12 | 90% (active) | 5% | -2 | 99% (active) | inactive | inactive | inactive | inactive
CN(C)CCCNCc1ccc(-c2ccc(CNCCOc3ccccc3)cc2)cc1 | 53% (active) | 27% | 0 | 100% (active) | inactive | inactive | inactive | inactive
CCC(C)(CC)C(=O)n1ncc2c3c(N)nc(N)nc3ccc21 | 6% | 73% (active) | -4 | 94% (active) | inactive | inactive | inactive | inactive
CCCc1c(C(=O)Nc2ccc3c(c2)CCN(C2CCC2)CC3)cnn1-c1ccc(Cl)cc1 | 12% | 64% (active) | 2 | 92% (active) | inactive | inactive | inactive | inactive
O=C(N[C@@H](CC1CCCCC1)C(=O)NC1CCCc2ccccc21)c1ccc(O)c(-c2cccc([N+](=O)[O-])c2)c1 (stereo partly drawn) | 98% (active) | -12% | 1 | 99% (active) | inactive | inactive | inactive | inactive
c1ccc(Oc2ccc(Nc3ccnc4ccc(-c5ccco5)cc34)cc2)cc1 | 32% | -4% | -1 | 87% (active) | inactive | inactive | inactive | inactive
Nc1ncc(-c2cc3ccccc3o2)c(N)n1 | 2% | -3% | 0 | 81% (active) | inactive | inactive | inactive | inactive

Compound | growth inhibition [1] | inhibition [2] | inhibition [3] [%] | growth inhibition [4] | outcome [5] | outcome [6] | outcome [7] | outcome [8]
CCOc1cc(C(=O)NCCN(CC)c2cccc(C)c2)ccc1-c1nc2ccc(Cl)cc2[nH]1 | 80% (active) | -1% | 0 | 102% (active) | inactive | inactive | inactive | inactive
COc1ccc(-n2nc(C(=O)NCc3ccccc3OC)c3ccccc3c2=O)cc1 | 94% (active) | 2% | 0 | 102% (active) | inactive | inactive | inactive | inactive
CCOc1cc(Cc2cnc(N)nc2N)cc(OC)c1OC | 0% | -3% | -1 | 90% (active) | inactive | inactive | inactive | inactive
C=CCc1cc(C2CCN(CCCCNC(=O)c3ccc(-c4ccc(C#N)cc4)cc3)CC2)c(OCC(N)=O)c2c1CCCC2 | 92% (active) | 43% | -6 | 101% (active) | inactive | inactive | inactive | inactive
CSc1cccc(NC(=O)Nc2ccc(I)c(OCCN(C)C)c2)c1 | 19% | 14% | -1 | 97% (active) | inactive | inactive | inactive | inactive
CN1CCN(c2ccc(Nc3ccnc4ccc(-c5ccccc5)cc34)cc2)CC1 | 101% (active) | 20% | -2 | 101% (active) | inactive | inactive | inactive | inactive
O=C(NC1CCN(Cc2cccc(C(F)(F)F)c2)CC1)c1ccc(-c2cccc(Cl)c2)s1 | 33% | 26% | -1 | 89% (active) | inactive | inactive | inactive | inactive
Cc1c(Cc2ccccc2Br)cnc2nc(N)nc(N)c12 | 97% (active) | 67% (active) | 0 | 88% (active) | inactive | inactive | inactive | inactive
CC(C)CCN=C(N)Nc1ccc(OCCCOc2ccc(NC(N)=NCCC(C)C)cc2)cc1 | 95% (active) | 0% | -3 | 100% (active) | inactive | inactive | inactive | inactive
O=C(NC1CCCCC1)N(Cc1cccc(-c2cccc(CNC3CCCC3)c2)c1)C1CCN(Cc2ccccc2)CC1 | 90% (active) | 64% (active) | -7 | 96% (active) | inactive | inactive | inactive | inactive
Cc1nc2c(-n3cc(Cn4ccnc4)c4ccccc43)ncnc2n1-c1ccc(Cl)cc1Cl | 29% | 16% | -5 | 89% (active) | inactive | inactive | inactive | inactive
O=C(N[C@@H](Cc1ccccc1)[C@H](O)CNC1CCCCC1)c1cc(C2CCCC2)cc(N2CCCC2=O)c1 | 98% (active) | 17% | 0 | 100% (active) | inactive | inactive | inactive | inactive
Cc1cccc2[nH]c(-c3ccc(-c4cccc(CNCCCNS(C)(=O)=O)c4)cc3)nc12 | 5% | 5% | 2 | 99% (active) | inactive | inactive | inactive | inactive
CCCCCCNC(=O)C1Cc2c([nH]c3ccc(Br)cc23)C2(CCN(Cc3ccccc3)CC2)N1 (stereo not drawn) | 75% (active) | 100% (active) | 6 | 100% (active) | inactive | inactive | inactive | inactive
Cc1cccc2[nH]c(-c3cccc(-c4ccc(CNCc5ccccc5)cc4)c3)nc12 | 100% (active) | 33% | -3 | 99% (active) | inactive | inactive | inactive | inactive
O=C(Nc1cccc(CN2CCCN(Cc3ccc(O)cc3)CC2)c1)c1ccc2ccccc2n1 | 22% | 13% | -1 | 90% (active) | inactive | inactive | inactive | inactive
O=C(c1ccccc1)N1COCC(CCN2CCC(N3CCCC3)CC2)(c2ccc(Cl)c(Cl)c2)C1 (stereo not drawn) | 9% | 18% | 0 | 83% (active) | inactive | inactive | inactive | inactive
Cc1ccc(NC(=O)NC2CCN(c3ccnc4ccccc34)C2)cc1 (stereo not drawn) | 48% | 7% | 0 | 99% (active) | inactive | inactive | inactive | inactive
O=C1CSc2ccc(CNC3CCN(CCc4c(F)cnc5ccc(F)cc45)CC3)nc2N1 | 16% | 13% | 1 | 97% (active) | inactive | inactive | inactive | inactive
CCC(C)(C)n1c(C)cc2c3c(N)nc(N)nc3ccc21 | 85% (active) | 69% (active) | 1 | 97% (active) | inactive | inactive | inactive | inactive
